According to patent US20060069055, “Delivery of polynucleotides” (published 2006):

Target: NF-kB p65/p50 heterodimer (Homo sapiens, UniProt Q04206;P19838 Q04206:1-551,P19838:1-433)
Assay: EMSA; Table 3 gives 58 for PO
Conditions: protein: extract; tags: nuclear extract of LPS-stimulated THP-1 cells; dsDNA, one strand shown
Description: The EMSA assay was employed to characterize oligonucleotide decoys for the NF-κB transcription factor. […] Using the above modified oligonucleotides to compete for binding for the above-mentioned NF-κB family members, it was possible to compare the binding affinity of these oligonucleotides against the high affinity radiolabeled probe and each other. This assay has also enabled the design of a decoy which selectively binds particular members of the NF-κB family. By using increasing concentrations of various oligonucleotides, it was observed that, by deleting or changing targeted residues in the binding site, it was possible to specifically decrease the binding of the decoy molecule to p50/p50 homodimers, while retaining the affinity for p65/p50 and cRel/p50 heterodimers.
The NF-κB gel shift assays (EMSA) were performed as follows. A double-stranded oligonucleotide containing a consensus NF-κB binding site (5′ […].GGC 3′) (SEQ ID NO: 26) was end-labeled with γ³²P-ATP using T4 Polynucleotide Kinase (Promega). […] The dried gels were imaged and quantitated using a Typhoon 8600 Phosphorlmager (Amersham) and ImageQuant software. […]

NF-kB p65/p50 heterodimer, sequence (Q04206 whole entry, chain 1 of 2): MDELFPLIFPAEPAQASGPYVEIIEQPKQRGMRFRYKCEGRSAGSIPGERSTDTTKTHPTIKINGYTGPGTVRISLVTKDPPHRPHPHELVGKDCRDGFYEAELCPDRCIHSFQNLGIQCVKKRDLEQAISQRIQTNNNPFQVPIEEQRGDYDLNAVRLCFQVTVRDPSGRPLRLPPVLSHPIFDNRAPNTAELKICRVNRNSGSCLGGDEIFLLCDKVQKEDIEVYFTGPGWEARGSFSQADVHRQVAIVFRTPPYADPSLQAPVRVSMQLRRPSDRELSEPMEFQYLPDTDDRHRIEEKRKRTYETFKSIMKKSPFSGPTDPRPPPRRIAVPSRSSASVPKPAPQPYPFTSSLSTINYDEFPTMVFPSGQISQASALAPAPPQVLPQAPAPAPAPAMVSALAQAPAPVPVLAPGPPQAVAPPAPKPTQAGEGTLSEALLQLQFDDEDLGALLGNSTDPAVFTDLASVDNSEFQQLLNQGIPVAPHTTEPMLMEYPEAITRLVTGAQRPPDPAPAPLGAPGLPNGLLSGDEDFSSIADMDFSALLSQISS
NF-kB p65/p50 heterodimer, sequence (P19838 1-433, chain 2 of 2): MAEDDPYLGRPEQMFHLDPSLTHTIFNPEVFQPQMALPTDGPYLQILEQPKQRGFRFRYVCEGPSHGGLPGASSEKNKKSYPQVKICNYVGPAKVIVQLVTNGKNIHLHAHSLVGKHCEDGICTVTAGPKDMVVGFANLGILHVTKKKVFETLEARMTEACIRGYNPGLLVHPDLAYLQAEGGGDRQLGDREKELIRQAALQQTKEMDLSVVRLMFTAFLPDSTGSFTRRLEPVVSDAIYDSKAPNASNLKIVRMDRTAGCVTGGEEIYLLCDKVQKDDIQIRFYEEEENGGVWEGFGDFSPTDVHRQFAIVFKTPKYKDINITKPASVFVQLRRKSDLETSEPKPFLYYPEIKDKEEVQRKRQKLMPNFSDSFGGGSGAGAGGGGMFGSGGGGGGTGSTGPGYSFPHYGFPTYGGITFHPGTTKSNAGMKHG

Row | Sequence | IC50
1 | AGTTGAGGACTTTCCAGGC | 62.4 fold molar excess
